# Source: PubChem
# Most compounds without a hit are left out; they make up all but 3.6% or so of the library.
# TDP43 rescue: TDP-43 toxicity inhibition in yeast. AID 652104. Potency, µM (titrated, usually from 46.1 µM), inactives show at the highest dose growth rescue (activation), actives largely listed as activators. 410,000 tested, 1.8% active. TDP-43 expressing yeast growth rescue, BacTiter-Glo, 24 h; further: % of control where 0% means no effect; nearly all actives have a fitted effect of over 50% in size
#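 Luminescence from BacTiter-Glo reports growth of TDP-43-expressing yeast after 24 hr at 30 deg C with compound. Cells were raffinose-pregrown to mid-log, then seeded in galactose medium at OD600=0.02.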
# MmCpn inh: inhibitors of Methanococcus maripaludis chaperonin TRiC (MmCpn); 330,000 tested, 0.031% active; purified Mm-Cpn ATPase, ADP Transcreener TR-FRET; Potency, µM (series often up to 76.9 µM), for the others: at the highest dose activity, negative = inhibition, actives largely listed as inhibitors; AID 504842; further: on the % scale 0 is the no-effect control and ±100 the full control effect; nearly all actives have a fitted effect of over 80% in size
#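 Reaction buffer contained 30 mM Tris pH 7.4, 100 mM KCl, 5 mM MgCl2 and 1 mM DTT. Mm-CPN (25 nM final) hydrolysed 10 uM ATP over 30 min at 37°C; ADP was read by HTRF.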
# ClpP mod: qHTS Assay for Activators of ClpP | ATP-dependent Clp protease proteolytic subunit (Bacillus subtilis (strain 168)), P80244 | purified B. subtilis ClpP, FRET peptide cleavage, 20 min | Potency, µM (top dose mostly 57.5 µM), without a hit: at the highest dose activity change, negative = active | 340,000 tested, 1.9% active; active means well fitted falling curve with a large enough effect; inconclusive means small, poorly fitted or top-dose-only effect; inactive means no such curve, though single readings can be large or run the other way; further: the source files actives as falling curves though it sought activators and does not explain the sign; nearly all actives have a fitted effect of over 65% in size
# Target sequence (P80244 whole entry, looked up): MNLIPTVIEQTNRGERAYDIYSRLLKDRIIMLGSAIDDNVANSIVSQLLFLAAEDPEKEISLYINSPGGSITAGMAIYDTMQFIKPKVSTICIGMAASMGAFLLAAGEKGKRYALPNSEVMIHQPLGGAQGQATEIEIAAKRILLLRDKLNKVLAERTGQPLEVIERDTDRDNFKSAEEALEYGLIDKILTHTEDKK
#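 Purified B. subtilis ClpP, 10 microg/mL final in Tris/HCl pH8 with KCl, BSA, glycerol and Tween-20, cleaved an Abz/nitrotyrosine-quenched decapeptide. Fluorescence (ex 320, em 430) was read at 0 and 20 min at room temperature. Delta was normalized to 5.8 microM ADEP and DMSO/no-enzyme controls.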
# Abeta rescue: A-beta toxicity reversal in yeast; yeast expressing A-beta42, growth rescue, OD600, 48 h; response scale: 0% DMSO, 100% iron-clioquinol control; Potency, µM (top dose mostly 46.1 µM), actives largely listed as activators; 410,000 tested, 0.063% active; AID 1347071; further: nearly all actives have a fitted effect of over 55% in size
#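 Yeast growth medium received pinned compounds, then yeast cells expressing toxic A-beta were added; plates incubated at 30 C for 48 hr. Growth read as absorbance at 600 nm, normalized to DMSO and equimolar FeCl3 plus clioquinol controls.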
# FUS suppressor: rescues growth of FUS-expressing yeast; S. cerevisiae FUS-expressing, growth rescue, OD600, 24 h; Potency, µM (doses to about 76.6 µM), usual class: activators; 390,000 tested, 0.24% active;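 further: plate controls were DMSO vehicle for no effect and reference control for full effect; nearly all actives have a fitted effect of over 55% in size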
#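 Yeast FUS proteinopathy model; galactose-induced FUS (2%), starting OD 0.005. Cpds in dilution series, 24hr, 30C, 99% humidity. Abs 600 nm growth. Pos ctrl CP55940 (top 92uM final); neg ctrl DMSO.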
# aSyn yeast inh: rescues yeast growth from alpha-synuclein toxicity | AID 652106 | Yeast expressing alpha-synuclein, growth rescue, BacTiter-Glo, 24 h | 370,000 tested, 0.14% active | Potency, µM (titrated, usually from 46.1 µM), for the others: at the highest dose growth rescue (activation), usual class: activators; further: % of control where 0% means no effect; nearly all actives have a fitted effect of over 65% in size
#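 Screening used galactose-induced yeast with toxic alpha-synuclein levels, exposed to compound for 24 hr at 30 deg C. Cell growth, read with BacTiter-Glo luminescence, gave the measured signal.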
# Starred values were filed as active, the others as inactive; i = inactive; ? = inconclusive; / = no result shown. Unless noted, the call rests on the fitted dose curve; in most records, active means well fitted curve in the direction sought with a large enough effect; inconclusive means small, poorly fitted or top-dose-only effect, or another doubt; inactive means no such curve, though single readings can be large; an effect the other way counts as inactive or inconclusive. Potency means the concentration at half of the fitted maximal effect.
SMILES,TDP43 rescue,MmCpn inh,ClpP mod,Abeta rescue,FUS suppressor,aSyn yeast inh
O=C(Nc1ccc(-c2nc3ncccc3o2)cc1)c1ccco1,?,-1%,28µM*,i,?,-2%
COCCNc1nc(-c2cc(-c3ccccc3)on2)cc(C(C)C)n1,16µM*,-6%,-5%,i,i,-12%
COc1ccc(CCNC(=O)CCc2c(C)c3cc4c(C)coc4cc3oc2=O)cc1,7%,/,-21%,i,i,/
N#CC1=C(N)Oc2cc3ccccc3cc2C1c1cccnc1 (centres undefined),1%,0%,-1%,i,i,-3%
Clc1ccc(COn2c(-c3ccc(Cl)cc3)nc3ccccc32)cc1,21%,-2%,1%,i,i,2%
Cc1ccc(Cl)cc1N1CCN(C(=O)CCC(=O)Nc2ccc3nc(N4CCC(C)CC4)cc(C)c3c2)CC1,-2%,/,?,i,i,/
COC(=O)N1CCCC(c2cc(C(=O)Nc3ccccc3Cl)no2)C1 (centres undefined),?,/,1%,i,i,22%
CCOC(=O)c1c(NC(=O)CSc2ccccc2C(=O)O)sc(C)c1C,2%,0%,16µM*,i,i,1%
COc1ccc(/C=C(\C#N)c2nc3ccccc3n2C)c(OC)c1,20µM*,/,-3%,i,i,/
Cc1cc(Cl)ccc1C1=CC(=O)C[C@H](c2ccc(F)cc2)C1,14µM*,-1%,0%,i,i,-10%
CSc1ccc(-c2nc3cnccn3c2Nc2ccc3c(c2)OCO3)cc1,25µM*,-3%,-5%,i,i,14%
COc1cccc(-n2c(C)nc3c(cnn3-c3ccc(C)c(C)c3)c2=O)c1,22µM*,/,-1%,i,i,/
C[C@H](CO)N1C[C@H](C)[C@@H](CN(C)C(=O)Nc2ccc3c(c2)OCO3)Oc2ccc(NC(=O)Cc3ccccc3)cc2C1=O,1%,1%,3%,i,i,8%
c1ccc2c(Nc3nc(-c4ccncc4)nc4ccccc34)cccc2c1,2%,1%,/,i,i,5%
CCOC(=O)c1c(C)nc2c(c(SC)nn2-c2ccccc2)c1N,-1%,-13%,25µM*,i,i,9%
O=C1C(=O)c2c(ccc3ccccc23)-c2ccccc21,2µM*,/,/,i,i,-27%
N#Cc1ccccc1OCC(=O)N1CCN(c2ccccc2F)CC1,22µM*,/,0%,i,i,/
COc1ccc(NS(=O)(=O)c2ccc3[nH]c4c(c3c2)CCCCCC4)cc1,13%,/,-1%,i,i,/
CCOc1ccc(NC(=O)c2cc(S(=O)(=O)N3CCC(C)CC3)cn2C)cc1,3%,/,1%,i,i,/
COc1ccccc1C(=O)NNC1=C(C(=O)C(F)(F)F)CCC1,-10%,1%,8%,?,i,3.5µM*
CC(C)Oc1ccc(S(=O)(=O)N2CCOCC2)cc1NC(=O)Cc1ccsc1,12%,-3%,-1%,i,i,-2%
COc1cc2nc(Cl)nc(NC3CCN(C)CC3)c2cc1OC,/,/,3%,/,/,-4%
CCOC(=O)C1CCN(C(=O)C2CCN(S(=O)(=O)c3cc(Cl)ccc3Cl)CC2)CC1,25%,-1%,-2%,i,i,8%
CCOC(=O)c1c(C)c(-c2ccccc2)n(CC(=O)NCCc2cccc(C)c2)c1C,14%,/,-4%,i,i,/
Cc1cc(C(F)(F)F)c2c(C)nn(CCc3nn[nH]n3)c2n1,7%,1%,18µM*,i,i,-2%
COCCCN(Cc1ccco1)C(=O)c1cc2c(s1)-c1ccccc1OC2,22µM*,/,4%,i,?,2%
O=[N+]([O-])c1cccc(-c2ccc(/C=N/NC(=S)Nc3cccc(F)c3)o2)c1,18µM*,1%,-2%,?,i,-7%
O=C(NC(=S)Nc1cccc2cccnc12)c1cccs1,13%,-2%,4%,i,i,16µM*
